Assay results reported in PubChem BioAssay AID463173 (ICCB-Longwood Screening Facility, Harvard Medical School, 2010).
Screen size: about 52,000 compounds; about 4,300 (8.3%) were called active. Shown is part of a subset that was picked to be rich in actives. Values without a mark were called inactive. Cut-off read from the data, not from the text of the source: active = survival mostly below about 52% (no sharp cut-off); inactive = mostly above about 56%.

system: DeltatarO mutant; experiment: growth inhibition of S. aureus wild type versus tarO mutant, primary screen, teichoic acid synthesis inhibitors, RN4220, OD600 (AID 463173); conditions: OD600, 18 h, stronger effect = lower value, screened at 18.75 µg/mL (by protocol)

| Structure (SMILES) | survival |
| --- | --- |
| CCc1ccc(NC(=O)c2cc(-c3cccs3)on2)cc1 | 161% |
| COc1ccc(Cl)cc1NC(=O)Cn1ncc2c3ccccc3n(Cc3ccccc3)c2c1=O | 125% |
| Cc1ccc(C(=O)Nc2ccc(C(=O)O)cc2)cc1S(=O)(=O)Nc1ccccc1 | 74% |
| O=C1CS(=O)(=O)C2(C(=O)N(Cc3ccc(F)cc3)c3ccccc32)N1c1cccc(C(F)(F)F)c1 (configuration not stated) | 124% |
| Cc1ccc(CN2CCSc3ccc(C(=O)N4CCN(c5ccccc5)CC4)cc32)cc1 | 63% |
| COc1ccc(NC(=O)Cn2nc(SC)c(S(=O)(=O)c3ccc(C)cc3)c2N)cc1OC | 25% (active) |
| COc1ccc(NC(=O)C(=O)Nc2ccc3nc4n(c(=O)c3c2)CCCCC4)c(OC)c1 | 84% |
| Cc1ccc(CCNC(=O)c2cc(-c3ccc(Cl)cc3)n[nH]2)cc1 | 69% |
| O=C(CN1C(=O)C2CCCCN2c2ccc(C(=O)N3CCCC3)cc21)NCc1cccc(Cl)c1 (configuration not stated) | 68% |
| c1ccc(CCn2nnnc2CN2CCCc3ccccc32)cc1 | 93% |
| CCOC(=O)Cn1c2[n+](c3ccccc31)CC(O)CS2 (configuration not stated) | 72% |
| COc1cccc(N2CCN(C(=O)c3cc4c(=O)oc5ccc(C)cc5c4s3)CC2)c1 | 89% |
| Cc1ccc(NC(=O)Cn2c(=O)c3ccccc3n3nncc23)cc1 | 114% |
| CCN(C(=O)c1cc2c(Cl)nc3ccccc3c2s1)c1cccc(Cl)c1 | 60% |
| COc1ccc(-c2cc(-c3ccccc3)nc(SCC(=O)Nc3ccccc3F)c2C#N)cc1 | 140% |
| CC(C)(C)OC(=O)N1CCC(c2c(C(=O)NCc3ccco3)cnn2-c2ccc(F)cc2)CC1 | 88% |
| CCn1c(=O)c(=O)n(CC)c2cc(N3CCCCC3)c(NC(=O)c3ccccc3OC)cc21 | 91% |
| COc1ccc(CNC(=O)c2cnc(N3CCOCC3)c3ccccc23)cc1 | 70% |
| COc1ccc(-c2cc(C(F)(F)F)nc(NCc3ccc(F)cc3)n2)cc1 | 1% (active) |
| Cc1ccc2nc(N(CCCN(C)C)C(=O)c3ccc(Br)s3)sc2c1 | 77% |
| COc1cc(-c2ccno2)ccc1S(=O)(=O)N1CCN(c2cccc(Cl)c2)CC1 | -1% (active) |
| CCOC(=O)C1CCCN(c2c(C(=O)c3ccccc3)cnc3ccc(F)cc23)C1 (configuration not stated) | 35% (active) |

| Structure (SMILES) | survival |
| --- | --- |
| CC(C)NC(=O)CSc1nc2ccccc2nc1N1CCCCC1 | -26% (active) |
| Cc1ccc(OCC(=O)Nc2nnc(S(=O)(=O)N3CCCCCC3)s2)cc1 | 64% |
| Cc1ccc(NC(=O)c2c(C)oc3nc(C)nc(N4CCCC4)c23)c(C)c1 | 70% |
| S=c1oc(-c2ccccc2)nn1CNc1ccccc1 | 83% |
| Cc1nn(CC(=O)Nc2ccccc2F)c(=O)c2c(C)n(-c3ccc(Cl)cc3)nc12 | 102% |
| Cc1ccc(-n2nc(CO)c(C(=O)NC(C)c3ccccc3)n2)cc1C (configuration not stated) | 41% (active) |
| COc1cccc(-c2nc(S(=O)(=O)c3ccccc3)c(N3CCCCC3)o2)c1 | 61% |
| COc1cccc(-n2cc(C(=O)Nc3cc(C)c(Cl)cc3OC)c3ccccc3c2=O)c1 | 56% |
| COc1cc(NC(=O)N(Cc2ccco2)C2CCN(C(C)=O)CC2)cc(OC)c1OC | 134% |
| CCc1nnc(NC(=O)c2nc(SCc3ccc(F)cc3)ncc2Cl)s1 | 29% (active) |
| O=C(Cn1nc(-c2ccc(Cl)cc2)c2ccccc2c1=O)Nc1cccc(Br)c1 | 28% (active) |
| COc1ccc(CN(C(=O)Nc2cccc(Cl)c2)c2ccccn2)cc1OC | 92% |
| CC(CNC(=O)c1ccc2c(c1)nc1n2CCCCC1)c1ccccc1 (configuration not stated) | 62% |
| CC(=O)c1ccc(C(=O)N(Cc2cccnc2)c2nc3c(Cl)cccc3s2)cc1 | 91% |
| CCOc1ccc(NC(=O)CSc2nc(-c3ccc(OC)cc3)nc3c2Cc2c(CO)cnc(C)c2O3)cc1 | 79% |
| Cc1ccccc1N(C)S(=O)(=O)c1nnc(NC(=O)c2ccccc2F)s1 | 27% (active) |
| Cc1cc(C)cc(OCCn2c(C3CC(=O)N(c4ccccc4Cl)C3)nc3ccccc32)c1 (configuration not stated) | 85% |
| CCc1ccc(CNC(=O)CCn2c(=O)c3cccn3c3ccc(F)cc32)cc1 | 91% |
| O=C(c1ccco1)N(Cc1cccs1)c1ccc(F)cc1 | 111% |
| Cc1ccc2nc(NC(=O)CSc3[nH]c(=O)ncc3C)sc2c1 | 102% |
| CCOc1cc(CN2CCN(S(=O)(=O)c3ccc(C)cc3)CC2)ccc1OC | 171% |
| COC(=O)c1ccc(NC(=O)CC2C(=O)N(c3cccc(OC)c3)C(=O)N2Cc2ccco2)cc1 (configuration not stated) | 70% |

| Structure (SMILES) | survival |
| --- | --- |
| Cc1ccc(-c2cn3c(n2)sc2cc(C(=O)NCCC4=CCCCC4)ccc23)cc1 | 56% |
| Cc1c(Cl)ccc2sc(N3CCN(C(=O)c4ccco4)CC3)nc12 | 69% |
| CC(C)Oc1ccc(CNC(=O)c2ccc(Cn3c(=O)c4cccn4c4cccnc43)cc2)cc1 | 55% |
| COc1cc(NC(=O)Cn2c(=O)oc3cc(S(=O)(=O)N4CCCCCC4)ccc32)cc(OC)c1 | 95% |
| COc1ccccc1NC(=O)C1=C(C)Nc2nc3ccccc3n2C1c1cccc(OC)c1OC (configuration not stated) | 70% |
| COC(=O)c1scc(-c2ccc(C)cc2)c1S(=O)(=O)Nc1cccc(Cl)c1C | 101% |
| NC(=O)c1cc(Cl)nc2ccccc12 | 81% |
| COc1cccc(CN2C(=O)N(c3ccc(C)cc3)C(=O)C2CC(=O)Nc2cc(OC)cc(OC)c2)c1 (configuration not stated) | 144% |
| Fc1ccc(-c2noc3ncnc(NCC4CCN(Cc5ccc(Cl)cc5)CC4)c23)cc1 | 72% |
| COc1ccc(-c2onc(C)c2C)cc1S(=O)(=O)NC1CCCCC1 | 72% |
| Cc1ccc(NC(=O)Cn2nc(N3CCN(c4ccccc4)CC3)ccc2=O)cc1F | 83% |
| Cc1cc(C)cc(NCc2nnc3n2CCCCC3)c1 | 89% |
| CCC(C)Cn1c(COc2ccc(OC)cc2)nc2ccccc21 (configuration not stated) | -1% (active) |
| CC(C)OC(=O)CSc1nnc(-c2ccccc2)n1Cc1ccco1 | 87% |
| Cc1ccc(NC(=O)c2cc(-c3cccs3)on2)cc1C | 45% (active) |
| COC(=O)c1ccc(C2c3c(oc4ccccc4c3=O)C(=O)N2c2nc(C)c(C(=O)OC)s2)cc1 (configuration not stated) | 71% |
| COc1ccc(S(=O)(=O)Nc2cccc(-c3ccc(N4CCCCCC4)nn3)c2)c(OC)c1 | 74% |
| O=C(Nc1ccc(F)cc1F)c1ccc(-n2cnnc2)cc1 | 73% |
| Cc1ccc(CSc2ncc(Cl)c(C(=O)Nc3nnc(C)s3)n2)cc1 | 32% (active) |
| CCN(CCCNC(=O)c1cc2cc3cc(OC)ccc3nc2s1)c1ccccc1 | 53% (active) |
| COc1ccc(CNC(=O)CN(c2ccccc2)S(=O)(=O)N(C)C)cc1 | 145% |
| Cc1n[nH]c(=S)n1CC(=O)n1c2c(c3ccccc31)CCCC2 | 91% |

| Structure (SMILES) | survival |
| --- | --- |
| COc1ccc(CN(CCC(c2ccc3c(c2)OCO3)c2ccccc2OC)C(C)=O)cc1 (configuration not stated) | 19% (active) |
| Cc1nn(CC(=O)Nc2cc(F)ccc2F)c(=O)c2cccn12 | 94% |
| O=C(CCn1c(=O)c2cccn2c2ccc(F)cc21)NCCc1ccccc1 | 42% (active) |
| Cc1ccc(NC(=O)c2cc3c(=O)[nH]c4ccccc4c3n2C)cc1F | 83% |
| O=C(NCCCN1CCCCCC1)c1ccc2c(c1)sc1nc(-c3ccccc3)cn12 | 44% (active) |
| CC1=C(C(N)=O)C(c2cccc(C)c2)n2nc(-c3cccc(C)c3)nc2N1 (configuration not stated) | 66% |
| Cc1oc(-c2ccc(Cl)cc2)nc1CN1CCCC(C(=O)NCc2ccccc2)C1 (configuration not stated) | 93% |
| CCCOc1ccc(C2c3c(oc4ccccc4c3=O)C(=O)N2c2nnc(C(C)C)s2)cc1 (configuration not stated) | 58% (active) |
| O=C(Cc1csc2ccccc12)NCc1cccc(Br)c1 | 84% |
| Cc1cc(C)cc(NC(=O)c2cccc(C(=O)Nc3cc(C)cc(C)c3)c2)c1 | 129% |
| O=C(Nc1nnc(S(=O)(=O)N2CCCCCC2)s1)c1ccc(Br)cc1 | 60% |
| O=[N+]([O-])c1cc(-c2nc(-c3ccccc3)no2)ccc1NC1CCCCC1 | 75% |
| CCOc1ccc(S(=O)(=O)n2nc(C)c(S(=O)(=O)N3CCCCCC3)c2C)cc1 | 115% |
| COc1ccc(-n2ncc(C(=O)NCCN3CCOCC3)c2C2CCN(C(=O)OC(C)(C)C)CC2)cc1 | 119% |
| CCOC(=O)c1ccc(N2C(=O)c3n[nH]c(C)c3C2c2cccc(Br)c2)cc1 (configuration not stated) | 8% (active) |
| CCOC(=O)Cc1c(C)nc2c(-c3ccc(Cl)cc3)c(C(F)(F)F)nn2c1C | 63% |
| COc1ccccc1NC(=O)c1ccc2c(Cl)c3c(nc2c1)CCCC3 | 15% (active) |
| Cc1cccc(NC(=O)c2cccc(N3CCCS3(=O)=O)c2)c1 | 78% |
| CCOc1cccc(NC(=O)c2ccc(F)c(S(=O)(=O)N(CC)c3cccc(C)c3)c2)c1 | 86% |
| COc1ccc(C(=O)Nc2c(C(=O)c3ccccc3)oc3ccccc23)cc1 | 72% |
| O=C(NC1CCCCC1)N(Cc1nc2ccccc2c(=O)[nH]1)C1CCCC1 | 85% |
